In the library only some 10% were active in any assay of this set; here they are far more common.
Gal4-VP16 FLuc: inhibits Gal4-VP16 luciferase reporter, ROR gamma counter-screen; 310,000 tested, 3.5% active; Potency, µM (titrated, usually from 53.6 µM), usual class: inhibitors; Drosophila S2 Gal4-VP16 UAS-luciferase, luminescence, 20 h; AID 2546;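 further: Gal4-VP16 expression switched on by copper sulfate through the metallothionein promoter; nearly all actives have a fitted effect of over 50% in size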
MCF10A rerep: induces DNA re-replication in MCF 10a normal breast cells. MCF 10A DNA re-replication, Hoechst nuclear intensity, 48 h. Potency, µM (series often up to 46.1 µM), actives largely listed as activators. 350,000 tested, 2.9% active. AID 624296; further: nearly all actives have a fitted effect of over 50% in size
RORg inh: inhibitors of mouse ROR gamma transcriptional activity. P51450. Drosophila S2 Gal4-RORgamma UAS-luciferase reporter, 20 h. Potency, µM (doses to about 53.6 µM), most hits filed as inhibitors. 310,000 tested, 5.4% active; further: nearly all actives have a fitted effect of over 60% in size
Target sequence (P51450 whole entry, looked up, the tested form may be a part): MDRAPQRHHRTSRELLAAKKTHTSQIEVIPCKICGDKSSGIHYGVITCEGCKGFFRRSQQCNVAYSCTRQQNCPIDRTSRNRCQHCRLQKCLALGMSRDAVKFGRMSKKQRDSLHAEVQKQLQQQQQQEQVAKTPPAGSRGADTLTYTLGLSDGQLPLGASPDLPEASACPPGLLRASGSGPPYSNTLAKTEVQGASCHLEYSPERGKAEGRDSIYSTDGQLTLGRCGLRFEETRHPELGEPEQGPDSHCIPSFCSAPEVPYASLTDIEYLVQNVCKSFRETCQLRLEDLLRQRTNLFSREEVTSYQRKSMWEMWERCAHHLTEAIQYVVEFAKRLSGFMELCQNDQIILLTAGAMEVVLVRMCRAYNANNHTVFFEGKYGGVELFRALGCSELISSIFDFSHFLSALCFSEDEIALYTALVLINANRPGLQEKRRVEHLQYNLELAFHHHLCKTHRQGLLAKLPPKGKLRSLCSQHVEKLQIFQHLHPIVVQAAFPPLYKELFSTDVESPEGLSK
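ROR gamma transcriptional activity was tracked as Gal4-UAS luciferase output in stably transfected Drosophila Schneider cells, with compound added 1 hr before 700 uM copper sulfate induction and a 20 hr ambient-temperature incubation.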
SW480 rerep: DNA re-replication induction in SW480 cells; SW480 DNA re-replication, Hoechst DNA content imaging, 48 h; Potency, µM (doses to about 46.1 µM), hits mostly activators; 340,000 tested, 1.8% active; AID 624297; further: nearly all actives have a fitted effect of over 55% in size
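250 cells/well; 23 nL cpd via pin tool; 48 hr, 37 C, 5% CO2; Hoechst 40 min; imager read of total nuclear intensity, ex 405/em 500-530 nm.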
ELG1 DNA repair: blocks ELG1-dependent DNA repair in HEK293T cells | HEK293T ELG1-luciferase reporter, luminescence, 16 h; DNA damage induced by 5-fluorouridine | Potency, µM (titrated, usually from 46.1 µM), hits mostly inhibitors | 330,000 tested, 2.3% active | AID 504467; further: nearly all actives have a fitted effect of over 55% in size
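Luminescence from the luciferase reporter, measured 30 min after ONE-Glo reagent at room temperature, was the read-out. Beforehand, 2,000 cells per well were exposed for 16 hr at 37 °C to 5-fluorouridine together with compound or vehicle.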
Large screens that a line does not name were inactive. The call rests on the fitted dose curve; in most records, active means well fitted curve in the direction sought with a large enough effect; inconclusive means small, poorly fitted or top-dose-only effect, or another doubt; inactive means no such curve, though single readings can be large; an effect the other way counts as inactive or inconclusive.

Cn1c(=O)c2c(nc(NCCNC(=O)c3ccco3)n2Cc2ccccc2)n(C)c1=O	Gal4-VP16 FLuc inconclusive, MCF10A rerep 26µM
Cc1cccc(N2CCN(C(=O)c3ccc4ncsc4c3)CC2)c1C	MCF10A rerep 9.2µM, SW480 rerep 10µM
CCc1nc(Cl)c(C#N)c2c1CSC(C)(C)C2	SW480 rerep inconclusive
CCn1c(O)c(N=NC(=O)c2ccc(CSc3nncn3C)cc2)c2ccccc21	RORg inh inconclusive, ELG1 DNA repair inconclusive
Cc1cc(CN(C)Cc2cn(C)nc2-c2ccc(Oc3ccccc3)cc2)on1	ELG1 DNA repair inconclusive
CCCNC(=O)c1ccc(N2CCC3(CC2)CC(c2ccccc2)=NO3)c(NC(=O)c2ccc(Br)cc2)c1	MCF10A rerep inconclusive, ELG1 DNA repair inconclusive
O=C(C1CC1)N1CCc2cc(S(=O)(=O)NCCCN3CCCCC3)ccc21	MCF10A rerep inconclusive
CCCCN(C)CCNC(=O)CN1C(=O)CSc2ccc(S(=O)(=O)N3CCCC3)cc21	ELG1 DNA repair inconclusive
O=C(Oc1ccc(Cl)c2cccnc12)C12CC3CC(CC(C3)C1)C2	Gal4-VP16 FLuc 3.2µM, MCF10A rerep 18µM, RORg inh 2.2µM, ELG1 DNA repair inconclusive
CCn1c(-c2cc(-c3ccccc3OC)nc3ccccc23)n[nH]c1=S	MCF10A rerep inconclusive, RORg inh 7.9µM, SW480 rerep inconclusive, ELG1 DNA repair 16µM
CCCCc1ccc(NC(=O)C(C)CC)cc1 (stereo unspecified)	Gal4-VP16 FLuc 4µM, RORg inh 1.4µM, ELG1 DNA repair inconclusive
Cc1cccc(CNC(=O)C2CCC(=O)N(CCc3cccc(F)c3)C2)n1 (stereo unspecified)	SW480 rerep inconclusive
Cc1nnc(N/N=C/c2c(O)n(-c3cccc(C(F)(F)F)c3)c(=O)c3ccccc23)[nH]c1=O	none (no result: MCF10A rerep, SW480 rerep)
CCCCc1nc(Cl)c(C#N)c2c1CSC(C)(C)C2	MCF10A rerep 23.1µM, RORg inh inconclusive, SW480 rerep inconclusive
O=C(NNC(=O)C1COc2ccccc2O1)c1cccc([N+](=O)[O-])c1 (stereo unspecified)	none
COc1ccc(-c2csc3ncnc(N4CCN(c5cccc(C)c5C)CC4)c23)cc1	ELG1 DNA repair inconclusive
COCCN(C/C=C/c1ccccc1)C/C=C/c1ccccc1	MCF10A rerep inconclusive, SW480 rerep inconclusive
N/C(=N\OC(=O)CCc1ccccc1)c1ccc(Br)cc1	none
CN(C)c1ccc(NC(=S)N2CCN(c3ncc(C(F)(F)F)cc3Cl)CC2)cc1	Gal4-VP16 FLuc inconclusive, MCF10A rerep inconclusive, RORg inh 10µM
CCOC(=O)C1C(=O)C=C(Nc2ccccc2F)CC1c1ccccc1 (stereo unspecified)	ELG1 DNA repair inconclusive
Cc1cccc(NC(=S)N/N=C/c2cccc(O)c2)c1C	Gal4-VP16 FLuc 14µM, MCF10A rerep inconclusive, RORg inh 4.5µM, SW480 rerep 7.3µM, ELG1 DNA repair 18µM
C=CCOC(=O)C1=C(C)NC(SCC(=O)Nc2nccs2)=C(C#N)C1c1ccc(Cl)cc1 (stereo unspecified)	Gal4-VP16 FLuc inconclusive, MCF10A rerep 1µM, RORg inh 11µM, SW480 rerep 1.6µM, ELG1 DNA repair inconclusive
CCN(CC)c1ccc(C(=S)NC2CCCCC2)cc1	Gal4-VP16 FLuc 14µM, MCF10A rerep inconclusive, RORg inh 8.9µM, SW480 rerep inconclusive
COc1ccccc1N1CCN(C(=O)C2CCN(C(=O)c3cccc(Cl)c3)CC2)CC1	RORg inh inconclusive
Clc1ccc2ccc3cccnc3c2n1	Gal4-VP16 FLuc inconclusive, RORg inh 13µM
CN1CCN(C(=S)NC(=O)c2ccc(S(=O)(=O)N3CCOCC3)cc2)CC1	Gal4-VP16 FLuc inconclusive, RORg inh 10µM
[O][C@H]1[C@@H](O)[C@@H](CO)O[C@@H](O[C@@H]2[C@@H]3OC[C@H]2O[C@H](O[C@@H]2[C@@H](O)[C@H](C[C@@H]4[C@@H]5OC[C@H]4O[CH][C@@H]5O)O[C@H](CO)[C@@H]2OS(=O)(=O)O)[C@@H]3OS(=O)(=O)O)[C@@H]1O	none (no result: MCF10A rerep, SW480 rerep, ELG1 DNA repair)
CN1CCN(C(c2ccc(F)cc2)c2ccc3cccnc3c2O)CC1 (stereo unspecified)	none (no result: Gal4-VP16 FLuc, RORg inh, ELG1 DNA repair)
COc1ccc(C(=O)NC(=S)NNC(=O)c2ccco2)cc1	Gal4-VP16 FLuc inconclusive, RORg inh 11.2µM, SW480 rerep inconclusive
O=C(NNC(=S)Nc1ccccc1)c1cc(Br)ccc1Cl	MCF10A rerep inconclusive, RORg inh 0.79µM
CCN(CC)S(=O)(=O)c1ccc(C(=O)Nc2nnc(CSC)o2)cc1	Gal4-VP16 FLuc 4µM, RORg inh 1.1µM, ELG1 DNA repair inconclusive
Cc1ccc(S(=O)(=O)NCCc2ccncc2)cc1C	ELG1 DNA repair inconclusive
Cc1ccc(-n2nnnc2Sc2nc([N+](=O)[O-])nn2C)c(C)c1	SW480 rerep inconclusive (no result: Gal4-VP16 FLuc, RORg inh, ELG1 DNA repair)
Cc1cn(CC(=O)NCC(C)c2ccccc2)c(=O)[nH]c1=O (stereo unspecified)	none (no result: Gal4-VP16 FLuc, RORg inh, ELG1 DNA repair)
CCN(Cc1nc(-c2ccc(OC)c(OC)c2)no1)C(=O)c1ccc2c(c1)OCO2	none
COc1ccc(C(=O)NC2CCCc3ccccc32)cc1OC1CCN(C(C)=O)CC1 (stereo unspecified)	none
COCCCN(C(=S)NC(=O)c1ccc(Br)cc1)c1c(N)n(Cc2ccccc2)c(=O)[nH]c1=O	RORg inh 10µM
CC(C)c1ccc(-c2noc(C3CCCN(C(=O)c4ccc(F)cc4F)C3)n2)cc1 (stereo unspecified)	Gal4-VP16 FLuc 8.91µM, MCF10A rerep 11.6µM, RORg inh inconclusive, SW480 rerep inconclusive
CC(=O)c1ccc(NC(=O)C(Cc2ccccc2)n2cccc2)cc1 (stereo unspecified)	none
O=S(=O)(NCc1ccccc1F)c1cccc(S(=O)(=O)N2CCOCC2)c1	none
O=C(O)CCc1ccc(-c2ccc(Cl)cc2)o1	Gal4-VP16 FLuc inconclusive, MCF10A rerep 21µM, RORg inh inconclusive, SW480 rerep inconclusive, ELG1 DNA repair inconclusive
C/C(=N\NC(=O)c1c(Cl)c(C)nn1C)c1ccc(NC(=O)c2ccncc2)cc1	ELG1 DNA repair inconclusive
COC(=O)[C@@]12CCCCN1[C@H](c1ccc(-c3ccc(C(C)=O)cc3)cc1)[C@@H]1C(=O)N(C)C(=O)[C@@H]12	ELG1 DNA repair inconclusive (no result: Gal4-VP16 FLuc, RORg inh)
COC(=O)C1CCN(C(=O)C2CCN(C(=O)[C@@H](NS(=O)(=O)c3ccc(C)cc3)C(C)C)CC2)CC1	Gal4-VP16 FLuc inconclusive, RORg inh 1.1µM
CCN1CCN(Cc2ccc(NC(=O)c3ccc(C)c(NC(=O)C(=O)c4c[nH]c5ccccc45)c3)cc2C(F)(F)F)CC1	Gal4-VP16 FLuc inconclusive, MCF10A rerep 23µM, RORg inh 13µM, SW480 rerep inconclusive, ELG1 DNA repair inconclusive
COc1cc(/C=C/C(=O)c2ccccc2O)cc(OC)c1OC	Gal4-VP16 FLuc inconclusive, MCF10A rerep inconclusive, RORg inh 2µM, SW480 rerep inconclusive
Cc1ccccc1C(=O)c1c[nH]c(C(=O)NCC2CCCO2)c1 (stereo unspecified)	none
CC(=O)CSc1nc(-c2ccccc2)c(-c2ccccc2)o1	SW480 rerep inconclusive
CCOC(=O)CSc1n[nH]c(NC(C)=O)n1	none
COCCNC(=S)N/N=C(\C)c1ccc(Cl)s1	Gal4-VP16 FLuc 3.2µM, RORg inh 0.79µM
Cc1ccc(S(=O)(=O)N(Cc2ccc([N+](=O)[O-])cc2)C(=O)N2CCN(C)CC2)cc1	none (no result: Gal4-VP16 FLuc, RORg inh)
NNC(=O)c1[nH]c2ccc(Cl)cc2c1-c1ccccc1	MCF10A rerep 9.2µM, RORg inh inconclusive, SW480 rerep inconclusive, ELG1 DNA repair 16µM

Screens (PubChem BioAssay)
